From PubChem
TIM10 inh – TIM10 yeast growth inhibition | actives 1.4% (n = 330,000) | S. cerevisiae TIM10 strain growth, BacTiter-Glo luminescence, 24 h | inhibition, % at 10 µM;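 active = inhibition of 40% or more at the single tested concentration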;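 also: wild-type TIM10 isogenic control strain grown at permissive 25 °C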
tim23-1 inh – growth inhibitors of tim23-1 mutant yeast; S. cerevisiae tim23-1 growth, BacTiter-Glo luminescence, 24 h; inhibition, % at 20 µM; actives 1.3% (n = 330,000);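 active = growth inhibition of the mutant yeast at or above 50%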;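 also: temperature-sensitive mutant grown at 25 °C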
NLRP3 yeast inh – inhibitors of NALP3 inflammasome in yeast; actives 0.39% (n = 330,000); inhibition, % at 10 µM; Yeast reconstituted NLRP3/ASC/caspase-1, beta-gal luminescence, 24 h;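 active = inhibition of 50% or more; inactive = inhibition below 50%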
tim10-1 inh – inhibits growth of tim10-1 mutant yeast | actives 2.2% (n = 330,000) | AID 463190 | S. cerevisiae tim10-1 ts strain growth, BacTiter-Glo, 24 h | inhibition, % at 20 µM;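 active = inhibition of at least 40%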;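 also: mutant grown at 25 °C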
SKKanGAS inh – inhibitors of SKKanGAS S. pyogenes growth in kanamycin (SK-promoter or general growth effect); AID 1662; actives 1.3% (n = 300,000); BacTiter-Glo, 6 h; inhibition, % at 7.5 µM;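 active = mean replicate score, as percent of positive control median, at least 50; inconclusive = mean below 50 but one replicate at or above 50; inactive = mean and every replicate below 50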;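 also: strain carries kanamycin resistance gene driven by streptokinase promoter and grows in 40 µg/ml kanamycin; loss of luminescence reflects streptokinase promoter inhibition or plain growth inhibition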
NALP3 yeast conf – NALP3 inhibition confirmation in yeast | shares compounds with NLRP3 yeast inh | yeast expressing human NALP3, luminescence | inhibition, % at 10 µM | actives 81% (n = 1,300) | AID 435006; in the data active = inhibition above about 48%
Casp1-ASC yeast – caspase-1-ASC yeast counter-screen hit. shares compounds with NLRP3 yeast inh. yeast expressing Caspase-1-ASC, luminescence counter screen. inhibition, % at 10 µM. actives 66% (n = 1,000)
NALP3 yeast rt – retest-confirmed inhibitor of NALP3 in yeast | shares compounds with NLRP3 yeast inh | yeast expressing human NALP3, luminescence read-out | inhibition, % at 10 µM | actives 53% (n = 1,000)
Hits are given with their value; . = inactive; ? = inconclusive; / = not tested or not shown. Only some compounds are listed: those with a hit (about 4.6% of all), similar ones and a draw of the others. Rule as the data show it, unless noted: active = inhibition above about 50%; inactive = the rest.

SMILES	TIM10 inh	tim23-1 inh	NLRP3 yeast inh	tim10-1 inh	SKKanGAS inh	NALP3 yeast conf	Casp1-ASC yeast	NALP3 yeast rt
CC(C)(C)/C(O)=C(/C#N)c1nc2ccccc2[nH]1	.	.	.	.	.	/	/	/
CCOC(=O)Cc1csc(NC(=O)c2ccc(Cl)s2)n1	.	.	63	.	.	73	75	71
O=C(Nc1ccc(Nc2ccccc2)cc1)C(Cl)(Cl)Cl	.	.	61	.	.	68	/	/
CCCN1CCCc2cc(CN)ccc21	.	.	54	.	.	60	/	/
Cc1ccc2nc(N/C(=N/S(=O)(=O)c3ccc(F)cc3F)c3ccccc3)sc2c1	.	.	.	.	.	/	/	/
NCCc1nnc(SCc2ccc(F)cc2)o1	.	.	58.9	.	.	73.8	57.5	61.2
CN(CC(=O)N1CCOCC1)S(=O)(=O)c1ccc2ccccc2c1	.	.	.	.	.	/	/	/
C=CCn1c(O)c(N=NC(=O)OCC)c2ccccc21	.	.	.	.	.	/	/	/
Cc1ccc(-c2cc(NC(=O)CCl)n(-c3ccccc3)n2)cc1	.	.	53.9	.	.	.	/	/
COc1ccc(OCc2nnnn2-c2ccccc2)cc1	.	.	.	.	.	/	/	/
CCn1c(SCC(=O)OC2CCCCC2)nc2ccccc2c1=O	.	.	51	.	.	71	50	.
Fc1ccccc1COc1ccc(-c2nnn(Cc3ccccc3F)n2)cc1	.	.	.	.	.	/	/	/
CC(C)(C)c1ccc(C(=O)NC(=S)N2CCCC2)cc1	.	.	62.9	.	.	49.2	80.4	71.0
CC1(c2nnc(-c3ccccc3)o2)CC(c2c(Cl)cccc2Cl)=NO1 (configuration not stated)	.	.	55	.	.	71	.	.
COc1ccc(-c2ccc(S(=O)(=O)N3CCCC3)cc2)cc1	.	.	52.8	.	.	.	54.5	.
COc1cc(OC)c(NC(=O)CN(C)S(=O)(=O)c2ccc(-c3ccc(=O)[nH]n3)s2)cc1Cl	.	.	.	.	.	/	/	/
CO/N=C(\Cn1ncc(N2CCCC2)c(Cl)c1=O)c1ccc(Cl)cc1	.	.	70.3	.	.	73.5	75.3	60.5
COc1ccc(OC)c(CCNC(=O)CCCC(=O)n2ncc3cc(C)ccc32)c1	.	.	.	.	.	/	/	/
COc1cc(NS(=O)(=O)c2ccc(NC(=S)NC(=O)c3cccs3)cc2)nc(OC)n1	.	.	.	.	.	/	/	/
Cc1cccc(NC(=O)c2ccccc2O)c1C	.	.	57	.	.	57	52	59
CCC(C)[C@H](NC(=O)[C@H](Cc1ccccc1)n1c(=O)[nH]c2ccccc2c1=O)C(=O)NCC1CCC(C(=O)O)CC1 (some centres not stated)	.	.	.	.	.	/	/	/
CN1CCN(c2ccc(NC(=O)c3ccc(Br)o3)cc2)CC1	.	.	.	.	.	/	/	/
NCCNC(=O)c1c(O)c2cccc3c2n(c1=O)CCC3	.	.	61	.	.	75	51	.
CCOC(=O)N1CCN(S(=O)(=O)c2ccc(C(=O)NNc3nc4c(C)cc(C)cc4s3)cc2)CC1	.	.	.	.	.	/	/	/
CS(=O)(=O)Nc1ccccc1C(=O)OCC(=O)N1CCC(c2ccccc2)=N1	.	.	.	.	/	/	/	/
SMILES	TIM10 inh	tim23-1 inh	NLRP3 yeast inh	tim10-1 inh	SKKanGAS inh	NALP3 yeast conf	Casp1-ASC yeast	NALP3 yeast rt
CCc1cccc(NC(=O)c2cnn(-c3ccccc3)c2C)c1	.	.	58.8	.	.	67.1	56.8	67.2
O=C(CSc1ncnc2c1oc1ccccc12)NCc1ccc(F)cc1	.	.	55	.	.	63	.	.
Cc1ccc(C(=O)NNC(=S)NC(=O)c2ccc(Cl)cc2Cl)cc1	.	.	51.0	.	97.7	65.7	50.5	.
O=C(Nc1ccc(Br)cn1)c1cccc2ccccc12	.	.	51.5	.	.	.	/	/
COc1cccc(-c2c(NC(=O)c3ccco3)oc3ccccc3c2=O)c1	.	.	.	.	.	/	/	/
Cc1ccc(NN2C(=O)C=C(c3ccccc3)C2=O)cc1	.	.	83	.	.	72	96	62
Cn1cccc1/C=N/n1c(-c2ccccc2)n[nH]c1=S	.	.	.	.	.	/	/	/
CCNC(=O)COC(=O)c1csc2c1CCCC2	.	.	56.4	.	.	.	/	/
O=C(c1ccccc1)n1ccc(-c2cnc(-c3ccccc3)s2)n1	.	.	61.6	.	.	60.3	.	.
CCc1cc2c(=O)nc3n(c2s1)Cc1ccccc1/C3=C(/O)c1cccc([N+](=O)[O-])c1	.	.	.	.	.	/	/	/
COc1ccc(C(=O)NC(=S)NNC(=O)c2cccc(C)c2)cc1	.	.	50.8	.	113.0	.	.	.
C[C@H]1COC(=O)[C@H](Cc2ccc(F)cc2)C/C=C\C[C@H](CC(=O)NCCO)C(=O)N1	.	.	.	.	/	/	/	/
Cc1ccc(CNC(=O)c2cc(S(=O)(=O)N3CCCCC3)ccc2N2CCOCC2)cc1	.	.	.	.	/	/	/	/
CN(CC(=O)Nc1cccc(F)c1)C(=O)CCc1nc2ccccc2c(=O)[nH]1	.	.	.	.	.	/	/	/
CCC(C)C(NC(=O)c1ccccc1)C(=O)Nc1ccc(S(=O)(=O)Nc2cc(C)nc(C)n2)cc1 (configuration not stated)	.	.	.	.	/	/	/	/
Cc1ccc(S(=O)(=O)N2CCCN(C(=O)c3ccc(-n4nccc4C)cc3)CC2)cc1	.	.	.	.	/	/	/	/
CS/C(=N\S(=O)(=O)c1cccs1)Nc1ccc(F)c(Cl)c1	.	.	.	.	.	/	/	/
O=S(=O)(c1ccc(Cl)s1)N1CCN(CCc2ccccc2)CC1	.	.	60	.	.	76	63	53
COc1cc(OC)c(C(=O)Oc2ccc3c(c2)OCO3)cc1OC	.	.	.	.	.	/	/	/
CC(C)(C)c1csc(N/N=C/c2cccnc2)n1	.	.	58	.	.	68	76	56
CC(CCCC(C)(C)O)NCc1cn[nH]c1-c1ccc2c(c1)OCO2 (configuration not stated)	.	.	.	.	.	/	/	/
C[C@H]1CN([C@@H](C)CO)C(=O)Cc2cc(NC(=O)CCC(F)(F)F)ccc2O[C@H]1CN(C)S(=O)(=O)c1ccc(Cl)cc1	.	.	.	.	/	/	/	/
CCOc1ccc(NS(=O)(=O)c2ccc(C(=O)NCC(c3ccc(OC)cc3)N3CCCC3)cc2)cc1 (configuration not stated)	.	.	.	.	.	/	/	/
COc1ccc(S(=O)(=O)NCC2CCCN(Cc3ccccc3C)C2)cc1 (configuration not stated)	.	.	.	.	.	/	/	/
Fc1ccc(-c2nnn(Cc3nc4ccccc4s3)n2)cc1	.	.	54.0	.	.	64.9	.	.
Cc1nn2c(N3CCN(C)CC3)cc(C(C)(C)C)nc2c1-c1ccccc1	.	.	.	.	.	/	/	/
